High-throughput results (PubChem BioAssay)
Sampled rows, rich in hits. Any-hit rate of the full collection: about 1.3%.
SRC1 inh: SRC1 coactivator transcriptional activity inhibitors, primary screen, cell-based, luminescence | Nuclear receptor coactivator 1 (Homo sapiens), Q15788 | HEK293 GAL4-SRC1 luciferase reporter | inhibition, % at 3.6 µM | 360,000 compounds, 0.12% hits | AID 588354, 2011;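 active means inhibition above the campaign mean plus 3 SD, with each screening campaign given its own cutoff, cut at about 60% in these data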
NCOA3 inh: SRC3 coactivator transcriptional activity inhibitors, primary screen, cell-based, luminescence; 360,000 compounds, 0.17% hits; HEK293 GAL4-SRC3 luciferase reporter; inhibition, % at 3.6 µM; Nuclear receptor coactivator 3 (Homo sapiens), Q9Y6Q9; AID 588352, 2011;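 active means inhibition above a per-campaign cutoff, the mean of all compounds plus 3 SD, cut at about 60% in these data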;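 further: higher means less SRC3-driven luciferase light from the GAL4 reporter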
Gli-Sufu block: Gli-Sufu pathway antagonists, primary screen, luciferase luminescence, Sufu-KO-LIGHT cells, uHTS; Sufu-KO-LIGHT fibroblasts, Gli luciferase reporter luminescence; inhibition, % at 5 µM; 340,000 compounds, 0.74% hits; AID 588413, 2011;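 active means inhibition above about 55%, limit read from the data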
NR2F2 inh: NR2F2 transcriptional activity inhibitors, primary screen, cell-based, luciferase reporter, HEK293T, luminescence | 370,000 compounds, 0.7% hits | COUP transcription factor 2 (Homo sapiens), P24468 | inhibition, % at 8.6 µM | HEK293T NGFI-A luciferase reporter;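 active means inhibition above a per-plate cutoff, mean inhibition of test wells between control levels plus 3 SD, cut at about 38% in these data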;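 further: cells cotransfected with COUP-TFII expression vector driving the NGFI-A reporter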
NCOA2 inhibitor: inhibition of GAL4-SRC2 driven luciferase reporter, primary screen, SRC2 inhibitor project, cell-based, luminescence; 370,000 compounds, 0.17% hits; AID 651957, 2012; HEK293 GAL4-SRC2 luciferase reporter; inhibition, % at 9 µM;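 active means inhibition above the mean inhibition of all tested compounds plus 3 SD, set per campaign, cut at about 52% in these data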
LRH-1 inv ag: LRH-1 (NR5A2) inverse agonists, primary screen, cell-based, luminescence, HEK293T, StAR-luciferase reporter | Nuclear receptor subfamily 5 group A member 2 (Homo sapiens), O00482 | LRH-1 transfected, 24 h | inhibition, % at 3.6 µM | 360,000 compounds, 0.13% hits;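 active means inhibition above the mean inhibition of all tested compounds plus 3 SD, cut at about 73% in these data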
Target sequence (O00482 whole entry, looked up): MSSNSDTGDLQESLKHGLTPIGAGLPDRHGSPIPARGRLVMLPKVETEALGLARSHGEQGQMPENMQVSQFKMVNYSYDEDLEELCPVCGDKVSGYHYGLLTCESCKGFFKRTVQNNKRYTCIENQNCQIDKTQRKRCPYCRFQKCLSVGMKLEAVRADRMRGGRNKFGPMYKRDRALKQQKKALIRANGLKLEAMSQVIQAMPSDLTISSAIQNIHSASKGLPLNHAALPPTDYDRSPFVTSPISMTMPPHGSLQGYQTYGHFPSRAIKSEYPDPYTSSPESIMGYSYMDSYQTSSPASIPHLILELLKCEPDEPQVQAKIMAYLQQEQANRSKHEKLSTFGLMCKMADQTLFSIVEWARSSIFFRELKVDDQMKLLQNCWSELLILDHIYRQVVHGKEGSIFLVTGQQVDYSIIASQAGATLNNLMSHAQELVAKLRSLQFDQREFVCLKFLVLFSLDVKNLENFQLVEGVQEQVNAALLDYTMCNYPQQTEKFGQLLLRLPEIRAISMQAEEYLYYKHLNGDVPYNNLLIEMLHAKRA
Gli-Sufu confirm: Gli-SUFU pathway antagonists, confirmation, single concentration, luciferase luminescence, Sufu-KO-LIGHT cells | shares compounds with Gli-Sufu block | Gli luciferase reporter | inhibition, % at 5 µM | 2,500 compounds, 40% hits | AID 602428, 2012;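 active means mean inhibition at 5 µM reaching about 45%, limit read from the data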
Gli cytotox: cytotoxicity in Sufu-KO-LIGHT cells, confirmation, cytotoxicity control for Gli-SUFU antagonist project, cell-based, ATP luminescence, single concentration; shares compounds with Gli-Sufu block; cytotoxicity, % at 5 µM; 2,500 compounds, 32% hits; AID 651994, 2013;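 active means mean cytotoxicity at 5 µM above about 25%, limit read from the data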;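 further: cells exposed to compound overnight for roughly 16 to 18 hours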
Wnt3a cs: Wnt3a reporter signal inhibition, confirmation, counter-screen for Gli-SUFU antagonist project, Wnt-LIGHT cells, luminescence, single concentration; shares compounds with Gli-Sufu block; Wnt3a-driven luciferase reporter; inhibition, % at 6.25 µM; 2,500 compounds, 20% hits;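 active means mean inhibition above about 25%, limit read from the data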
Hits are given with their value; 0 = inactive; - = not tested or not shown.

SMILES	SRC1 inh	NCOA3 inh	Gli-Sufu block	NR2F2 inh	NCOA2 inhibitor	LRH-1 inv ag	Gli-Sufu confirm	Gli cytotox	Wnt3a cs
CCOC(=O)c1cc(CC)sc1NC(=O)c1cc(OCC)c(OCC)c(OCC)c1	0	0	99.2	0	0	0	0	0	0
COc1ccc(-c2nc3c(C(=O)NCCN(C)C)cccc3c3ccccc23)cc1	0	0	0	0	0	0	-	-	-
COC(=O)[C@H](C(C)C)N1CCc2nnn(CC3CCCCC3)c2-c2cc(F)ccc2S1(=O)=O	-	-	-	0	0	-	-	-	-
COc1ccc(N2CCN(CCNS(=O)(=O)c3ccccc3[N+](=O)[O-])CC2)cc1	-	-	-	0	0	-	-	-	-
COc1ccc(S(=O)(=O)Nc2ccc(F)cc2F)cc1C(=O)N1CCOCC1	0	0	61	0	0	0	0	0	0
O=C(NCc1ccccc1Cl)O[C@H]1CC[C@@]23CCCN2C(=O)CCC[C@H]3C1	-	-	-	0	-	-	-	-	-
Clc1ccc(-c2c[n+](Cc3ccc(Cl)cc3Cl)c3n2CCCCC3)cc1	0	0	66	0	0	0	75	30	0
c1ccc2c(Nc3ccc4c(c3)OCCO4)c3c(nc2c1)CCCC3	0	0	0	0	0	0	0	0	0
Cc1cccc(Oc2ccc(N)cc2)c1	0	0	0	0	0	0	-	-	-
CC(=O)CC[C@H]1CC[C@]2(CCCN(C(=O)c3ccno3)C2)O1	-	-	-	0	0	-	-	-	-
C=CCn1c(C)cc(C2=NNC(=Nc3ccc(C)cc3)SC2)c1C	0	0	0	0	0	0	-	-	-
COc1ccc(CCNC(=O)CCNC(=O)c2ccco2)cc1	0	0	72	0	0	0	0	28	0
CC(C)c1ccc(CC(=O)N2CCC2(C)C(=O)Nc2cccc(C#N)c2)cc1 (stereo unspecified)	0	0	-	0	0	0	-	-	-
COc1cccc(NC(=S)N2CCC(Cc3ccccc3)CC2)c1	0	0	0	0	0	0	0	0	0
C[C@H]1Cn2nnc(-c3ccccc3)c2Cn2c3ccccc3c(=O)n21	-	-	-	0	0	-	-	-	-
COc1ccc(NC(=O)Cc2ccccc2)cn1	0	0	0	0	0	0	-	-	-
CC(=O)O[C@@H]1CCC[C@@]2(C(=O)N(Cc3ccccc3)c3ccc(-c4c(C)noc4C)cc32)[C@H]1NC(=O)CCc1ccccc1	-	-	-	0	0	-	-	-	-
COc1cc2[nH]c(=O)n(Cc3ccccc3Cl)c(=O)c2cc1OC	0	0	0	0	0	0	0	0	0
CN1C(=O)C[C@@](C#N)(C(=O)NCc2ccccc2)[C@H]1c1ccccc1	-	-	-	0	0	-	-	-	-
CCCCCCCCN1CCS(=O)(=O)N(Cc2ccc(C(F)(F)F)cc2)C(C(=O)OC)C1 (stereo unspecified)	-	-	-	0	0	-	-	-	-
O=C1C(=O)N(CCCn2ccnc2)C(c2cccc(Br)c2)/C1=C(\O)c1ccc2c(c1)OCCO2 (stereo unspecified)	0	0	0	0	0	0	0	0	0
COc1cc(C)c(Br)cc1S(=O)(=O)NCc1cccs1	0	0	0	0	0	0	-	-	-
Cn1cc(-c2coc3c(C(=O)NCc4cccnc4)cccc23)cn1	0	0	-	0	0	0	-	-	-
CCN(Cc1cn(Cc2ccccc2)nn1)S(=O)(=O)c1ccccc1Br	-	-	-	0	0	-	-	-	-
CCOC(=O)C1=C(C)OC(N)=C(C#N)C1c1cc2ccccc2nc1N1CCCCC1 (stereo unspecified)	-	-	0	-	-	-	0	0	0
CC(C)(C)OC(=O)NCCc1ccccc1/C=C/S(=O)(=O)NC1CCCC1	-	-	-	0	0	-	-	-	-
